Values joined by “and” are separate entries in the source; they are usually repeats but may differ in a detail not shown here. Equal entries are not always repeated. ± gives the standard deviation of the averaged measurements.
System: SUM149
Assay: percent difference in area under dose-response curve of relative cell number, RPMI vs HPLM; higher = drug relatively more effective in HPLM than RPMI (negative = less effective in HPLM)
Settings: treatment time: 72 h; dose range: 10-point, 1 nM to 20 µM; media compared: RPMI vs HPLM

| SMILES | percent difference in area under dose-response curve |
| --- | --- |
| CCCS(=O)(=O)Nc1ccc(F)c(C(=O)c2c[nH]c3ncc(-c4ccc(Cl)cc4)cc23)c1F [Vemurafenib] | 6.44% |
| CC1=CC(=O)c2ccccc2C1=O [Menadione] | -3.63% |
| Nc1ncn([C@@H]2O[C@H](CO)[C@@H](O)[C@H]2O)c(=O)n1 [Azacitidine] | -13.8% |
| CCCCc1nc2cc(/C=C/C(=O)NO)ccc2n1CCN(CC)CC | 0.47% |
| COc1cc2ncnc(Nc3ccc(F)c(Cl)c3)c2cc1NC(=O)/C=C/CN1CCCCC1 [Dacomitinib] | -9.71% |
| NC(=O)CCCSc1nc(N)nc(-c2c(Cl)cc3c4c(cccc24)COC3)n1 | -19.2% |
| COc1cc(Nc2ncc(F)c(Nc3ccc4c(n3)NC(=O)C(C)(C)O4)n2)cc(OC)c1OC | 6.12% |
| Oc1nc(-c2ccc(C(F)(F)F)cc2)nc2c1CSCC2 | -0.882% |
| COc1cc([C@@H]2c3cc4c(cc3[C@@H](O[C@@H]3O[C@@H]5CO[C@@H](C)O[C@H]5[C@H](O)[C@H]3O)[C@H]3COC(=O)[C@H]23)OCO4)cc(OC)c1O [Etoposide] | -22.4% |
| CCCCCCCCc1ccc(CCC(N)(CO)CO)cc1 [Fingolimod] | 3.22 ± 1.4% |
| COc1cccc2c(NCc3ccccc3)nc(-n3c(N)nc4ccccc43)nc12 | -7.47% |
| O=C(NC1CCNCC1)c1n[nH]cc1NC(=O)c1c(Cl)cccc1Cl | -11.2% |
| CN1CCN(c2ccc(OC(F)(F)F)c(Nc3ncc4c(n3)-c3c(c(C(N)=O)nn3CCO)CC4)c2)CC1 | -12.8% |
| Cc1ccc(-n2nc(C(C)(C)C)cc2NC(=O)Nc2ccc(OCCN3CCOCC3)c3ccccc23)cc1 | -3.95% |
| Cc1[nH]c(/C=C2\C(=O)Nc3ccc(S(=O)(=O)N(C)c4cccc(Cl)c4)cc32)c(C)c1C(=O)N1CCN(C)CC1 | -9.77% |
| Cc1nc(N)sc1-c1ccnc(Nc2ccc(N3CCOCC3)cc2)n1 | 11% |
| O=C(Nc1cccc(Cl)c1)Nc1ncc(CCNc2ncnc3ccsc23)s1 [SNS314_Mesylate] | -24.4% |

| SMILES | percent difference in area under dose-response curve |
| --- | --- |
| COC(=O)Nc1ccc(-c2nc(N3CCOCC3)c3cnn(C4CCN(C(=O)OC)CC4)c3n2)cc1 | 0.775% |
| O=C(O)c1ccc2c(c1)nc(Nc1cccc(Cl)c1)c1ccncc12 | 0.753% |
| c1ccc2c(CCNc3ccc(Nc4ccncc4)cc3)c[nH]c2c1 | -22.6% |
| CCNC(=O)c1noc(-c2cc(Cl)c(O)cc2O)c1-c1ccc(OC)cc1 | -12.2% |
| CC(C)C[C@@H](C(=O)N[C@H](C(=O)OC1CCCC1)c1ccccc1)[C@H](O)C(=O)NO | -3.27% |
| Cc1ccc(C(=O)Nc2ccc(CN3CCN(C)CC3)c(C(F)(F)F)c2)cc1C#Cc1cnc2cccnn12 [Ponatinib] | 16.9% |
| CC(=O)O[C@]1(C(C)=O)CC[C@H]2[C@@H]3C[C@H](C)C4=CC(=O)CC[C@]4(C)[C@H]3CC[C@@]21C [Medroxyprogesterone_acetate] | 0.646% |
| O=C(O)Cc1cccc(OCCCN(Cc2cccc(C(F)(F)F)c2Cl)CC(c2ccccc2)c2ccccc2)c1 | 1.28% |
| C=CCNC1=C2C[C@@H](C)C[C@H](OC)[C@H](O)[C@@H](C)/C=C(\C)[C@H](OC(N)=O)[C@@H](OC)/C=C\C=C(/C)C(=O)NC(=CC1=O)C2=O | -27.6% and -16.3% |
| OC(c1cc(C(F)(F)F)nc2c(C(F)(F)F)cccc12)C1CCCCN1 (centres undefined) [Mefloquine] | 3.47% |
| CCC(C)(C)C(=O)O[C@H]1C[C@@H](C)C=C2C=C[C@H](C)[C@H](CC[C@@H]3C[C@@H](O)CC(=O)O3)[C@H]21 [Simvastatin] | -12.1% |
| CC1(C)C=C(CN2C/C(=C\c3ccc(F)cc3)C(=O)/C(=C/c3ccc(F)cc3)C2)C(C)(C)N1O | 2.04% |
| Nc1ccc(C(=O)Nc2cccc(-c3nc(N4CCOCC4)c4oc5ncccc5c4n3)c2)cn1 | 7.67% |
| NC(=O)c1[nH]nc([C@@H]2O[C@H](CO)[C@@H](O)[C@H]2O)c1O [Pyrazofurin] | 5.89% |
| CC1=C(/C=C/C(C)=C/C=C/C(C)=C/C(=O)Nc2ccc(O)cc2)C(C)(C)CCC1 [Fenretinide] | -3.15% |
| CC(=O)OC[C@H]1O[C@@H]([S-])[C@H](OC(C)=O)[C@@H](OC(C)=O)[C@@H]1OC(C)=O.CCP(CC)CC.[Au+] [Auranofin] | -10.3% |
| C[C@@H](Oc1cc(-n2cnc3ccc(CN4CCN(C)CC4)cc32)sc1C(N)=O)c1ccccc1C(F)(F)F | -20.5% |

From the supplement of paper PMC11383364
